A short description of assay [1]: Nuclear factor erythroid 2-related factor 2/antioxidant responsive element (Nrf2/ARE) small molecule agonists: qHTS cell viability counter screen in human keratinocytes (AID 1919968; active = well fitted curve in the direction sought with a large enough effect in the repeat runs; an effect the other way counts as inactive or inconclusive; also: nearly all actives have a fitted effect of over 55% in size). The method in brief:
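KeratinoSens cells (HaCaT keratinocytes stably carrying an ARE-luciferase reporter) were seeded at 1,500 cells/well and rested 5 h at 37 C/5% CO2. They were then exposed to compounds in DMSO for 23 h. Viability was read by CellTiter-Fluor fluorescence after 1 h.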
Background: qHTS replaces the single test concentration by a dilution series.

The nature of assay [2]: Nuclear factor erythroid 2-related factor 2/antioxidant responsive element (Nrf2/ARE) small molecule agonists: luciferase reporter gene qHTS assay in human keratinocytes (AID 1919969). Also: nearly all actives have a fitted effect of over 35% in size. A general note: Reporter assays use an easily measured gene product as a stand-in for the process of interest.
In assay [3] the target is Gonadotropin-releasing hormone receptor (Homo sapiens) (UniProt P30968). Kind of assay: Human gonadotropin-releasing hormone receptor (GnRHR) small molecule agonists, calcium flux assay in GnRHR-HEK293 cells (AID 1920063). Also: nearly all actives have a fitted effect of over 35% in size. In short, it runs like this: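 HEK293 cells stably expressing human GnRHR were plated 18 h at 37 °C, loaded with calcium dye 1 h at 37 °C, then given compound in agonist mode; fluorescence (Ex/Em 480/540) read kinetically for 3 min at 1 s intervals.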
For orientation: Calcium flux is commonly read through the fluorescence of an indicator in the cells.

The target of assay [4] is KiSS-1 receptor (Homo sapiens) (UniProt Q969F8). Put plainly: Human kisspeptin (KISS1R) small molecule agonists, calcium flux assay in KISS1R-HEK293 cells (AID 1920064; active = well fitted curve in the direction sought with a large enough effect in the repeat runs; an effect the other way counts as inactive or inconclusive). The method in brief: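 HEK293 cells stably expressing human KISS1R were plated 18 h at 37 °C, loaded with calcium dye for 1 h at 37 °C, then given compound by pin tool. Fluorescence (Ex/Em 480/540) was read kinetically for 3 min.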

Assay [5] is described as follows: G protein-coupled receptor (GPCR) small molecule agonists, calcium flux assay: HEK293 wild type cell line counter screen (AID 1920065). In short, it runs like this:
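Cells were plated and cultured 18 h at 37 C/5% CO2, then loaded with calcium dye for 1 h at 37 C. Compounds in DMSO were pin-transferred in agonist mode, and fluorescence (Ex/Em 480/540) was read kinetically for 3 min at 1 s intervals.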

Assay [6] in a line: p53 small molecule agonists, cell-based qHTS assay with rat liver microsomes (AID 1963578). In short, it runs like this:
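Agonist mode in p53RE-bla reporter cells, with compounds co-incubated 16 h at 37 C alongside 0.5 mg/mL rat liver microsomes and 0.5 mg/mL NADPH (final), followed by a 2 h LiveBLAzer detection step.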

The nature of assay [7]: p53 small molecule agonists, cell-based qHTS assay with human liver microsomes: qHTS cell viability counter screen (AID 1963579). Also: nearly all actives have a fitted effect of over 45% in size. The method in brief:
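Metabolically activated exposure: compounds, human liver microsomes and NADPH (0.5 mg/mL final apiece) were added to p53RE-bla cells seeded 5 h earlier, left 16 h at 37 C, and then assessed for viability by CellTiter-Glo luminescence.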

Assay [8] in a line: p53 small molecule agonists, cell-based qHTS assay with rat liver microsomes: qHTS cell viability counter screen (AID 1963580). Also: nearly all actives have a fitted effect of over 45% in size. In short, it runs like this:
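HCT-116 p53RE-bla, 4,000 cells/well, 5 h pre-incubation; cpd + rat liver microsomes 0.5 mg/mL + NADPH 0.5 mg/mL (final); 16 h, 37 C; CellTiter-Glo, 30 min RT; luminescence.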

A short description of assay [9]: p53 small molecule agonists, cell-based qHTS assay: qHTS cell viability counter screen (AID 1963581). Also: nearly all actives have a fitted effect of over 45% in size. In short, it runs like this:
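p53RE-bla HCT-116 cells were exposed to compounds for 16 h at 37 C; after the beta-lactamase FRET read in the same wells, CellTiter-Glo was added and luminescence (intracellular ATP) read after 30 min at room temperature.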

Assay [10] can be described thus: p53 small molecule agonists, cell-based qHTS assay (AID 1963582; active = well fitted activation curve with a large enough effect in the signal ratio in the repeat runs, not every such curve was filed as active; the % refers to the signal ratio). The method in brief: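 p53RE-bla beta-lactamase reporter cells rested 5 h at 37 C/5% CO2, then received compounds in DMSO by pin transfer and were incubated 16 h at 37 C. LiveBLAzer B/G FRET substrate was loaded for 2 h at room temperature before fluorescence reading.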
Assay [11] has as its target 5-hydroxytryptamine receptor 2A (Homo sapiens) (UniProt P28223). Put plainly: 5-hydroxytryptamine receptor 2A (HTR2A) small molecule antagonists, cell-based qHTS assay (AID 1963586). Also: nearly all actives have a fitted effect of over 45% in size. Also: potency is read from the fitted curve at half-maximal effect. The method in brief:
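Antagonist-mode intracellular calcium assay: DOI (4 nM) added after 5 min compound pre-incubation at room temperature to dye-loaded HTR2A-CHO cells. Fluorescence followed for 3 min, sampled every second.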

Assay [12] has the same target. Kind of assay: 5-hydroxytryptamine receptor 2A (HTR2A) small molecule agonists, cell-based qHTS assay (AID 1963587). Also: nearly all actives have a fitted effect of over 30% in size. Also: potency is read from the fitted curve at half-maximal effect. The method in brief: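 Kinetic calcium-flux fluorescence (2 min, 1 sec intervals) after compound addition in agonist mode. HTR2A-CHO cells were cultured 18 h, then dye-loaded 1 h at 37 C.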
In assay [13] the target is Muscarinic acetylcholine receptor M1 (Homo sapiens) (UniProt P11229). Kind of assay: Cholinergic receptor muscarinic 1 (CHRM1) small molecule agonists, cell-based qHTS assay (AID 1963589). Also: nearly all actives have a fitted effect of over 35% in size. The method in brief: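 CHO cells stably expressing human CHRM1, seeded 18 h at 37 C/5% CO2, dye-loaded 1 h at 37 C, then given compound in agonist mode; intracellular calcium fluorescence read kinetically at 1 s intervals. Fifteen concentrations, three independent runs.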

Assay [14] in a line: cAMP Responsive Elements (CRE) small molecule agonists, cell-based qHTS assay (AID 1963590). The method in brief:
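CRE-bla HEK 293T cells in DMEM with 10% dialyzed FBS, NEAA, pyruvate and 25 mM HEPES were plated 18 h at 37 C/5% CO2, then exposed to compounds in DMSO for 3 h before LiveBLAzer B/G FRET substrate addition.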

Assay [15] can be described thus: cAMP Responsive Elements (CRE) small molecule antagonists, cell-based qHTS assay (AID 1963591; active = well fitted inhibition curve with a large enough effect in the signal ratio in the repeat runs, not every such curve was filed as active; the % refers to the signal ratio). The method in brief:
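CRE-bla HEK293T cells were plated 18 h at 37 °C/5% CO2, pinned with compound in DMSO, then stimulated with NKH477 at 0.25 uM final for 3 h. LiveBLAzer B/G FRET substrate was added and plates incubated 2 h at room temperature.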

In assay [16] the target is Beta-2 adrenergic receptor (Homo sapiens) (UniProt P07550). Kind of assay: Adrenergic beta2 receptor (ADRB2) small molecule antagonists, cell-based qHTS assay (AID 1963592). Also: nearly all actives have a fitted effect of over 50% in size. Also: potency is read from the fitted curve at half-maximal effect. As to activity change, negative = inhibition: series mostly up to about 92 µM. In short, it runs like this: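 Cells (CHO, stable ADRB2 overexpression) incubated 18-20hr at 37C; compounds added from DMSO; agonist mix (1nM isoproterenol, 100uM IBMX, 25uM Ro-20-1724) added; 0.5hr RT; d2-cAMP and anti-cAMP-cryptate added; 1hr RT; 665/615 nm read.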

Assay [17] deals with D(2) dopamine receptor (Homo sapiens) (UniProt P14416). Kind of assay: Dopamine D2 receptor (DRD2) small molecule antagonists, cell-based qHTS assay (AID 1963595; active = well fitted inhibition curve with a large enough effect in the signal ratio in the repeat runs, with a control signal flat; the % refers to the signal ratio). In short, it runs like this: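 Antagonism was scored as restored cAMP in HEK293-DRD2 cells. These cells were stimulated with 200 nM NKH477 and 12 nM quinpirole for 30 min at room temperature, in the presence of 0.1 mM Ro20-1724.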

Assay [18] addresses Muscarinic acetylcholine receptor M1 (Homo sapiens) (UniProt P11229). Kind of assay: Cholinergic receptor muscarinic 1 (CHRM1) small molecule antagonists, cell-based qHTS assay (AID 1963588). Also: nearly all actives have a fitted effect of over 40% in size. In short, it runs like this:
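CHRM1-CHO calcium-flux assay, antagonist mode. Cells were seeded 18 h, dye-loaded 1 h at 37 C and given compound for 5 min at RT, then acetylcholine was added at 50nM. FDSS fluorescence was read 3 min; 15 concentrations, three runs.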

Assay [19] addresses Beta-2 adrenergic receptor (Homo sapiens) (UniProt P07550). Kind of assay: Adrenergic beta2 receptor (ADRB2) small molecule agonists, cell-based qHTS assay (AID 1963593).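 Also: CHO cells stably overexpressing human ADRB2.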 In short, it runs like this: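 CHO cells stably over-expressing ADRB2 were plated overnight at 37C, then dosed with compounds plus a stimulation mix containing 100uM IBMX and 25uM Ro-20-1724 for 0.5hr at room temperature. cAMP was measured by HTRF competition, 1hr.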

Assay [20] concerns the target D(2) dopamine receptor (Homo sapiens) (UniProt P14416). Put plainly: Dopamine D2 receptor (DRD2) small molecule agonists, cell-based qHTS assay (AID 1963594). Also: nearly all actives have a fitted effect of over 35% in size. In short, it runs like this:
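cAMP accumulation in DRD2-HEK293 cells measured by HTRF after 1 h detection; compounds added 10 min before NKH477 (200nM […]) forskolin-analogue stimulation, 30 min at room temperature, with Ro20-1724 present at 0.1 mM final.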

The source of these data is PubChem BioAssay (Tox21).

A number with no mark means an inactive call. Inconclusive results are not listed. Active and inactive are the calls of the source. Unless noted, calls follow the shape of the full dose curve.
% is scaled to controls: 0 for no effect and ±100 for the full control effect.

Chain of Muscarinic acetylcholine receptor M1 (Homo sapiens) (P11229 whole entry, looked up): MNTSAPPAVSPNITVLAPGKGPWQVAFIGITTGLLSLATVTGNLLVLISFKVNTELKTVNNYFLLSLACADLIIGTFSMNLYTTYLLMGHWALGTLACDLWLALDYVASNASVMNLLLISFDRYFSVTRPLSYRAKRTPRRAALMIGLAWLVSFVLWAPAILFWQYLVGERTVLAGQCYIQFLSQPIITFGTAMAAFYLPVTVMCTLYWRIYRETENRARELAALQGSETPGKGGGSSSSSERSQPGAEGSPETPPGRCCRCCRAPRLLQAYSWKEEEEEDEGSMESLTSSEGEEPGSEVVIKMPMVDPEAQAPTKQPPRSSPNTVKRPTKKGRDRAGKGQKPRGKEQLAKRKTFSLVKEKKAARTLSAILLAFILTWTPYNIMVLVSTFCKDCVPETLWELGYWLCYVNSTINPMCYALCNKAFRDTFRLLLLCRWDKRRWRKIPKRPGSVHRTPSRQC
Chain of Gonadotropin-releasing hormone receptor (Homo sapiens) (P30968 whole entry, looked up): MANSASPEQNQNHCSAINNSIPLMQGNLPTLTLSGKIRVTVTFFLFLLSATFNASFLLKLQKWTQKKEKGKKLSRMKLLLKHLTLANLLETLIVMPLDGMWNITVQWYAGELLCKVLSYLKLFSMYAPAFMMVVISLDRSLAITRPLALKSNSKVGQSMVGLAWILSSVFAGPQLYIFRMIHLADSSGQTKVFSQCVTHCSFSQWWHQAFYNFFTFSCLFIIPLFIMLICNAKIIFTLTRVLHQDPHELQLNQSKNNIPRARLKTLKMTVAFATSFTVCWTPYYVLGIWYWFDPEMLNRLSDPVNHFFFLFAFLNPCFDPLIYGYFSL
Chain of D(2) dopamine receptor (Homo sapiens) (P14416 whole entry, looked up): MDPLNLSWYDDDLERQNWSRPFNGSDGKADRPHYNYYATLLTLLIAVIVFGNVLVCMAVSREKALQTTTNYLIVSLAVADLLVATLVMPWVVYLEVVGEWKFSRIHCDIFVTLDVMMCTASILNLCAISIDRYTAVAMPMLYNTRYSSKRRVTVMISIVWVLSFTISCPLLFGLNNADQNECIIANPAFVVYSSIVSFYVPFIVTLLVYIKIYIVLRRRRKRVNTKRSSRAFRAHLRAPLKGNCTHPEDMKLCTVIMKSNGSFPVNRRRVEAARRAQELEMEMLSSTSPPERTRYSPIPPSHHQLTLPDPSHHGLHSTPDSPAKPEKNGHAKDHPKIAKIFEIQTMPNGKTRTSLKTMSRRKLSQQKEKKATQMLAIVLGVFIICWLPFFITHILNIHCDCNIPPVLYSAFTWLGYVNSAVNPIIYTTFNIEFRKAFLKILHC
Chain of KiSS-1 receptor (Homo sapiens) (Q969F8 whole entry, looked up): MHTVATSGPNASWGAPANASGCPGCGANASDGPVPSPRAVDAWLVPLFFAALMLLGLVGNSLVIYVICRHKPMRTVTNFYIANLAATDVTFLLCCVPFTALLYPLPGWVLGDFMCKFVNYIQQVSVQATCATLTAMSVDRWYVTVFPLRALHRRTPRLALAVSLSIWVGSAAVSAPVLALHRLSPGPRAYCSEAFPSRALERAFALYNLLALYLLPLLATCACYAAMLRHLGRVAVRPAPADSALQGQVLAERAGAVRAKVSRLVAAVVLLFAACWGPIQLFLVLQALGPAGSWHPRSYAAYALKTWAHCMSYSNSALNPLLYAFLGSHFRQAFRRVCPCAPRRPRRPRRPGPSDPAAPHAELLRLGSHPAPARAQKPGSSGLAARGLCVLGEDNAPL
Chain of 5-hydroxytryptamine receptor 2A (Homo sapiens) (P28223 whole entry, looked up): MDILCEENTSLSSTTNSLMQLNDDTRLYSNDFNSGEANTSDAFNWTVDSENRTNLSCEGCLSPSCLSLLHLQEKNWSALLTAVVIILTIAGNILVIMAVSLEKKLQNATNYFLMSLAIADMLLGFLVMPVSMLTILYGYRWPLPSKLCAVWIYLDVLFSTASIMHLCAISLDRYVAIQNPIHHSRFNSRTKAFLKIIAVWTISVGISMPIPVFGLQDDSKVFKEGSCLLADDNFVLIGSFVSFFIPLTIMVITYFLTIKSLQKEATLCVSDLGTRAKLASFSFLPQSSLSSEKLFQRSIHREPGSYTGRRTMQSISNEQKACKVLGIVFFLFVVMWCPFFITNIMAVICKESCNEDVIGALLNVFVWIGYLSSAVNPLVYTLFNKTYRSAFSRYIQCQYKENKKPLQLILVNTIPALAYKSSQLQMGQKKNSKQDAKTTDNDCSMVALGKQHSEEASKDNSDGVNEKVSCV
Chain of Beta-2 adrenergic receptor (Homo sapiens) (P07550 whole entry, looked up): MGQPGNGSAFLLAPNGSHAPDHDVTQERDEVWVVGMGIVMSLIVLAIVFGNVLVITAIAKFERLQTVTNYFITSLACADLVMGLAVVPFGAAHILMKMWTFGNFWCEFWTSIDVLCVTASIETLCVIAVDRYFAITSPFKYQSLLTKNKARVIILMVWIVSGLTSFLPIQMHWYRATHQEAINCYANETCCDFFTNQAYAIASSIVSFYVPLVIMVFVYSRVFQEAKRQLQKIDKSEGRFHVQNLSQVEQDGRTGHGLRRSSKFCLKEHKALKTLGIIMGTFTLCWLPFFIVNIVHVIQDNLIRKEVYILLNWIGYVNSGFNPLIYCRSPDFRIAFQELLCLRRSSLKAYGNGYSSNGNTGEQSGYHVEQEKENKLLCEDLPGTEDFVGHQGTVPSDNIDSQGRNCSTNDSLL

`CCCCCCCCCCCCCCCCCCCl`: the activity change, negative = cytotoxicity in [1] was -0.678% [at 8.39 µM]; in assay [7], 1.68% [at 5.99 µM]; in assay [8], 2.02% [at 5.99 µM]; in [9], -9.11% [at 5.99 µM]. Besides, the activity, positive = activation in [2] is -2.4% [at 8.39 µM]. Moreover, the activity change in [3] was 0.0314% [at 5.22 µM, hits give high values]. In addition, the activation in [4] is 6.45% [at 6.97 µM]; in assay [5] it was 0.281% [at 5.23 µM]; in assay [6] it was 2.88% [at 5.99 µM]; in assay [10], -3.59% [at 5.99 µM]; in [12], -0.0042% [at 7.02 µM]; in [13], 0.0826% [at 6.97 µM]. In assay [14], the activation was 0.946% [at 8.39 µM]. The activity, negative = inhibition in [11] is -6.54% [at 5.62 µM]. In addition, the results for the activity change, negative = inhibition in assay [15], in assay [16] and in assay [17] were -6.83% [at 8.39 µM], 8.82% [at 8.39 µM] and 3.22% [at 8.38 µM], respectively.

Take `CCCC(CCC)(C(=O)OCC)C(=O)OCC`: the Potency result in assay [1], in [2], in assay [3], in [4], in assay [5] and in assay [6] was “inactive” each time. The Potency entry in assay [7], in assay [8], in [9], in [10], in [18] and in assay [13] was “inactive” in each case. Moreover, the Potency entry in assay [14], in assay [15], in assay [16] and in assay [17] was “inactive” in each case. Besides, the figures for the Potency in assay [11] and in assay [12] were 3.26 µM (active) and 1.69 µM (active), respectively.

For `CN1CCN(C(=O)C2CCCCC2)CC1`, the Potency entry in assay [1], in assay [2], in [3], in assay [4], in assay [5] and in [6] was “inactive” throughout. In addition, the Potency result in assay [7], in assay [8], in assay [9], in assay [10], in [11] and in [12] was “inactive” in each case. Moreover, the Potency entry in assay [18], in assay [15], in assay [16], in [19], in assay [20] and in [17] was “inactive” each time.

As for `N[C@@H](CS)C(=O)O`, the Potency entry in [1], in [2], in assay [3], in [4], in [5] and in assay [6] was “inactive” each time. Besides, the Potency entry in assay [7], in assay [8], in assay [9], in assay [10], in assay [11] and in assay [12] was “inactive” each time. For the same compound, the Potency entry in assay [18], in assay [13], in [14], in assay [15], in assay [16] and in [20] was “inactive” each time. Further, the Potency entry in [17] is “inactive”.

Regarding `CCCCCCCCCCCCN(CCCCCCCCCCCC)CCCCCCCCCCCC`, the Potency result in assay [1], in assay [2], in assay [3], in [4], in [5] and in assay [6] was “inactive” each time. In addition, the Potency entry in assay [7], in assay [8], in assay [9], in assay [10], in [11] and in [12] was “inactive” in each case. In addition, the Potency entry in assay [18], in assay [13], in assay [14], in [16], in [19] and in [17] was “inactive” in each case.

With `O=C(CCCN1CCN(c2ccc(F)cc2)CC1)NC1c2ccccc2CSc2ccccc21` (stereo not given), the Potency entry in [1], in assay [2], in [3], in [4], in [5] and in assay [6] was “inactive” throughout. The Potency result in [7], in assay [8], in [9], in [10], in [12] and in assay [13] was “inactive” throughout. In assay [16], the Potency was 7.5 µM (active).

`CO/N=C(/C(=O)N[C@@H]1C(=O)N2C(C(=O)OCOC(=O)C(C)(C)C)=C(C)CS[C@H]12)c1csc(N)n1`: the Potency result in assay [1], in assay [2], in [3], in assay [4], in assay [5] and in assay [6] was “inactive” throughout. In addition, the Potency result in assay [7], in [8], in assay [9], in [10], in assay [11] and in assay [12] was “inactive” throughout. The Potency result in assay [18], in assay [13], in [16], in assay [20] and in assay [17] was “inactive” throughout.
